Activity calls are given as the source filed them. Entries that show only a call come without a potency. Unless noted, calls come from the whole dose curve; as a rule, active = well fitted inhibition curve with a large enough effect; inconclusive = small, poorly fitted or top-dose-only effect; inactive = no such curve, though single readings can be large or run the other way.

The first test in a line: qHTS profiling of the MIPE4 collection as inhibitors of Plasmodium falciparum (DD2) proliferation (Rep 2) (AID 743346; call rule not given here). The following applies: P. falciparum Dd2 in erythrocytes, SYBR Green DNA, 72 h; at 28.5 µM. The essentials: (§1)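 Erythrocytes infected with P. falciparum (0.3% parasitemia, 2.5% hematocrit) incubated with compounds 72 h at 37 C, 5% CO2. Lysis with saponin/Triton buffer containing SYBR Green I, overnight at room temperature in the dark; DNA fluorescence (485/535 nm) normalised to 0.29 uM artemisinin and DMSO.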
Consider `C=C[C@@H]1CN2CC[C@@H]1C[C@H]2[C@H](O)c1ccnc2ccc(OC)cc12`, for which the parasite growth, % of control (lower = inhibition) turned out to be 20.6%. For the compound `CC[C@@H](C)[C@H]1O[C@]2(CC[C@H]1C)C[C@@H]1C[C@@H](CC=C(C)[C@@H](O[C@H]3C[C@H](OC)[C@@H](O[C@H]4C[C@H](OC)[C@@H](O)[C@H](C)O4)[C@H](C)O3)[C@@H](C)C=CC=C3CO[C@@H]4[C@H](O)C(C)=C[C@@H](C(=O)O1)[C@]34O)O2`, the parasite growth, % of control (lower = inhibition) amounted to 38.4%.

The nature of a further test: qHTS profiling of the MIPE4 collection as inhibitors of Plasmodium falciparum (HB3) proliferation (AID 743347; call rule not given here). The following applies: P. falciparum HB3 in erythrocytes, SYBR Green DNA, 72 h; at 28.5 µM. Put shortly:
as §1
Turning to `COC(=O)C1=C(C)NC(C)=C(C(=O)OCC(C)C)C1c1ccccc1[N+](=O)[O-]` (centres undefined), the growth, % of control is 9.44%.

`C=C[C@@H]1CN2CC[C@@H]1C[C@H]2[C@H](O)c1ccnc2ccc(OC)cc12`: the growth, % of control amounted to 5.53%. In the case of `CC[C@@H](C)[C@H]1O[C@]2(CC[C@H]1C)C[C@@H]1C[C@@H](CC=C(C)[C@@H](O[C@H]3C[C@H](OC)[C@@H](O[C@H]4C[C@H](OC)[C@@H](O)[C@H](C)O4)[C@H](C)O3)[C@@H](C)C=CC=C3CO[C@@H]4[C@H](O)C(C)=C[C@@H](C(=O)O1)[C@]34O)O2`, the growth, % of control turned out to be 12.5%.

The next test in a line: qHTS assay for measurement of the activity of small molecule inhibitors on Zika virus induced Caspase-3 activity in human astrocytoma cells (AID 1224859). The following applies: SNB-19 ZIKV-induced caspase-3/7, luminescence, 6 h; series mostly up to 45.7 µM. Put shortly: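 Caspase activation in ZIKV-infected SNB-19 cells (2 FFU/cell, 6 h) measured by Caspase-Glo 3/7 luminescence after 30 min RT; compound pre-incubated 1 h; normalised to uninfected and infected controls.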
On to `Cc1[nH]cnc1CN1CCc2c(c3ccccc3n2C)C1=O`, for which the Potency result is “inactive”. Still for that read-out and setting: in the case of `O=C(O)/C=C\C(=O)O` it was “inactive”. Regarding `Cc1c(C(=O)O)c(O)cc2c1C(=O)c1c(O)c([C@@H]3O[C@H](CO)[C@@H](O)[C@H](O)[C@H]3O)c(O)c(O)c1C2=O`, the Potency result is “inactive”.

Turning to `CCOC(=O)c1ccccc1O`, the Potency result is “inactive”.

Turning to `CCCCCCCCCCCCCCCC(=O)OC(C)C`, the Potency result is “inactive”. On the same count and under the same terms, next, `CN(C)[C@@H]1C(=O)C(C(=O)NCN2CCCC2)=C(O)[C@@]2(O)C(=O)C3=C(O)c4c(O)cccc4[C@@](C)(O)C3C[C@@H]12` (some centres undefined): “inactive”. On to `Nc1cc(-c2ccncc2)c[nH]c1=O`, for which the Potency result is “inactive”. The same measure, in the same setting: next, `CC(=O)c1ccc(OCC(=O)N2CCCCC2)cc1`: “inactive”; `Nc1c(CC(=O)O)cccc1C(=O)c1ccc(Br)cc1`: “inactive”. With `CC(C)OC(=O)c1cc(C(=O)OC(C)C)cc([N+](=O)[O-])c1`, the Potency result was “inactive”. The same measure, in the same setting: in the case of `Cc1ccc(C(=O)c2ccc(CC(=O)O)n2C)cc1` it was “inactive”.

On to `COC(=O)C1=C(C)NC(C)=C(C(=O)OCC(C)C)C1c1ccccc1[N+](=O)[O-]` (centres undefined), for which the Potency entry is “inactive”.

Consider `Nc1ccc(O)c([N+](=O)[O-])c1`, for which the Potency entry is “inactive”. On to `[O-][n+]1ccccc1SSc1cccc[n+]1[O-]`, for which the Potency entry was “inactive”. On the same count and under the same terms, in the case of `S=c1[nH]c2ccccc2s1` it was “inactive”.

For the compound `COc1ccc(-c2cc(=S)ss2)cc1`, the Potency result is “inactive”. For the compound `CCOc1ccc2nc(S(N)(=O)=O)sc2c1`, the Potency result is “inactive”.

As to `O=C(O)c1ccccc1Nc1cccc(C(F)(F)F)c1`, the Potency result is “inactive”. Take `CCCC(=O)OC[C@@H](OC(=O)CCC)[C@@H](OC(=O)CCC)[C@H](Cn1c2nc(=O)[nH]c(=O)c-2nc2cc(C)c(C)cc21)OC(=O)CCC`: the Potency entry is “inactive”. Consider `O=C(OCc1ccccc1)c1ccccc1`, for which the Potency entry was “inactive”. In the case of `Nc1ccc([N+](=O)[O-])cc1O`, the Potency entry is “inactive”. Take `Cc1c(Nc2ncccc2C(=O)O)cccc1C(F)(F)F`: the Potency entry was “inactive”.

As for `C[N+]1(C)[C@@H]2CC(OC(=O)[C@H](CO)c3ccccc3)C[C@H]1[C@@H]1O[C@@H]12` (some centres undefined), the Potency result is “inactive”. On to `C=CCCCCCCCCC(=O)O`, for which the Potency entry is “inactive”. As to `O=C(/C=C/c1ccccc1)NCCO`, the Potency entry was “inactive”. With `COC(=O)C1=C(C)NC(C)=C(C(=O)OCC(C)=O)C1c1ccccc1[N+](=O)[O-]` (centres undefined), the Potency result is “inactive”. In the case of `Cc1cc(O)c2ccccc2c1O`, the Potency result is “inactive”. Still for that read-out and setting: next, `Nc1ccc(C(=O)O)c(O)c1`: “inactive”; `CC[C@@H](C)[C@H]1O[C@]2(CC[C@H]1C)C[C@@H]1C[C@@H](CC=C(C)[C@@H](O[C@H]3C[C@H](OC)[C@@H](O[C@H]4C[C@H](OC)[C@@H](O)[C@H](C)O4)[C@H](C)O3)[C@@H](C)C=CC=C3CO[C@@H]4[C@H](O)C(C)=C[C@@H](C(=O)O1)[C@]34O)O2`: “inactive”.

These data come from PubChem BioAssay (NCATS).
